According to the supplement of paper PMC9694430:
Where “and” joins values, the source holds several entries; their conditions need not be identical. Equal values may be shown once.

How the values were obtained:
Assay in all cases: thermal shift delta Tm vs DMSO control; higher = stronger stabilization (binding)
Conditions in all cases: 12.5 µM; protein concentration 2 µM
LOC_OS04G57630-cb004 = system: LOC_OS04G57630-cb004
In short: (§1)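 Rice kinase domain constructs, made in E. coli and purified, were placed in 96-well plates at 2 μM in 19.5 μl of 100 mM potassium phosphate pH 7.5, 150 mM NaCl, 10% glycerol and 5 × SYPRO Orange, with compound in DMSO. A temperature ramp from 25°C to 95°C at 0.05°C/s was used for differential scanning fluorimetry. The melting temperature shift is a triplicate mean compared with DMSO-only protein, derived from Boltzmann fits.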

LOC_OS05G07850-cb002 = system: LOC_OS05G07850-cb002
In short: as §1

LOC_OS05G16824-cb004 = system: LOC_OS05G16824-cb004
In short: as §1

LOC_OS05G28520-cb001 = system: LOC_OS05G28520-cb001
In short: as §1

LOC_OS05G30820-cb001 = system: LOC_OS05G30820-cb001
In short: as §1

LOC_OS05G43570-cb004 = system: LOC_OS05G43570-cb004
In short: as §1

LOC_OS06G16330-cb003 = system: LOC_OS06G16330-cb003
In short: as §1

LOC_OS06G22820-cb001 = system: T1, LOC_OS06G22820-cb001
T1 sequence (whole entry): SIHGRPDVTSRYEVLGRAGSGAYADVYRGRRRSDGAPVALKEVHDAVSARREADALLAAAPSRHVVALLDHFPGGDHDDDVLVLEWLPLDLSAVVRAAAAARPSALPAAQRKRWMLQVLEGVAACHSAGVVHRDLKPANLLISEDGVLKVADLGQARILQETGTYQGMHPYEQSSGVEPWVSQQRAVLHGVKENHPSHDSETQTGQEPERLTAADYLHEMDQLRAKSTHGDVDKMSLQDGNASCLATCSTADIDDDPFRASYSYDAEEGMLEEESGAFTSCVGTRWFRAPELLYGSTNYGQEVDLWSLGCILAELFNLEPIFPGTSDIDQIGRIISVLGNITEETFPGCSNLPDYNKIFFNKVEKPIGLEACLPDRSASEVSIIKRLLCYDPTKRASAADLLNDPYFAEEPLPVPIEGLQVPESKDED
In short: as §1

LOC_OS07G06570-cb004 = system: LOC_OS07G06570-cb004
In short: as §1

LOC_OS07G07230-cb001 = system: LOC_OS07G07230-cb001
In short: as §1
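Note: purified Escherichia coli-expressed rice kinase domain construct.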

Chain of LOC_OS06G16330-cb003 (as listed by the source): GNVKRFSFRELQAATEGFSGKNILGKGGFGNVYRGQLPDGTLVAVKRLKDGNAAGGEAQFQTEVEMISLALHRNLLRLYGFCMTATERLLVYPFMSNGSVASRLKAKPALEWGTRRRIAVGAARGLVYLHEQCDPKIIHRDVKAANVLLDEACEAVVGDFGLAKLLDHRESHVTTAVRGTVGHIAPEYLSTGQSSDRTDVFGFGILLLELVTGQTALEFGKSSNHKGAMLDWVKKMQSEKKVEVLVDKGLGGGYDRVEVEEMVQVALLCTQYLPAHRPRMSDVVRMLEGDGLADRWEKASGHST

SMILES	thermal shift delta Tm (LOC_OS04G57630-cb004)	thermal shift delta Tm (LOC_OS05G07850-cb002)	thermal shift delta Tm (LOC_OS05G16824-cb004)	thermal shift delta Tm (LOC_OS05G28520-cb001)	thermal shift delta Tm (LOC_OS05G30820-cb001)	thermal shift delta Tm (LOC_OS05G43570-cb004)	thermal shift delta Tm (LOC_OS06G16330-cb003)	thermal shift delta Tm (LOC_OS06G22820-cb001)	thermal shift delta Tm (LOC_OS07G06570-cb004)	thermal shift delta Tm (LOC_OS07G07230-cb001)
C[C@H]1[C@H](C)CC[C@]2(C(=O)O)CC[C@]3(C)C(=CC[C@@H]4[C@@]5(C)C[C@@H](O)[C@H](O)[C@@](C)(CO)[C@@H]5CC[C@]43C)[C@H]12 [Asiatic Acid]	0.45 °C	0.11 °C	-3.69 °C	0.47 °C	0.73 °C	1.08 °C	-0.23 °C	0.71 °C	0.82 °C	0.24 °C
CN1CCC(Nc2nc(Nc3ccc(Oc4ccccc4)cc3)c3c(=O)[nH]cc(Br)c3n2)CC1	1.8 °C	7.31 °C	9.77 °C	1.25 °C	1.19 °C	1.11 °C	2.6 °C	0.71 °C	-0.18 °C	-0.18 °C
Cc1ccc(Nc2nccc(N(C)c3ccc4c(C)n(C)nc4c3)n2)cc1S(N)(=O)=O [Pazopanib]	1.64 °C	7.82 °C	3.43 °C	0.62 °C	0.59 °C	-0.2 °C	4.07 °C	0.36 °C	1.66 °C	0.5 °C
Cc1ccc(NC(=O)c2cccc(C(C)(C)C#N)c2)cc1Nc1ccc2ncn(C)c(=O)c2c1	0.41 °C	0.77 °C	-1.17 °C	0.69 °C	0.63 °C	0.64 °C	0.8 °C	0.86 °C	0.75 °C	0.34 °C
C=CC(=O)Nc1cccc(C)c1Nc1ncc2cc(-c3c(Cl)c(OC)cc(OC)c3Cl)ccc2n1	0.51 °C	0.53 °C	-0.76 °C	0.18 °C	0.34 °C	0.48 °C	-5.85 °C	0.33 °C	0.84 °C	0.04 °C
CCOc1cn(-c2ccc(F)cc2C)nc1C(=O)Nc1ccc(Oc2ccnc3cc(OC)c(OC)cc23)c(F)c1	2.05 °C	11.1 °C	-0.65 °C	0.31 °C	0.28 °C	0.24 °C	3.99 °C	0.19 °C	0.82 °C	0.19 °C
O=C(O)CCC(=O)Nc1ccc(Br)cn1 [Bikinin]	0.15 °C	0.5 °C	0.58 °C	0.89 °C	0.45 °C	0.76 °C	0.72 °C	0.48 °C	0.42 °C	-0.18 °C
NC1(Cc2ccc(Cl)cc2)CCN(c2ncnc3[nH]ccc23)CC1	0.12 °C	2.2 °C	0.61 °C	0.49 °C	0.66 °C	0.72 °C	0.73 °C	0.61 °C	0.47 °C	-0.27 °C
C[C@H]1CNC(=O)c2cnn3ccc(nc23)N[C@H](C)c2cc(F)ccc2O1	1.68 °C	10.8 °C	12.5 °C	0.06 °C	0.11 °C	0.56 °C	9.31 °C	-0.23 °C	1.57 °C	0.8 °C
N#Cc1ccc2[nH]c(O)c(-c3ccc(CN4CCOCC4)cn3)c2c1	0.29 °C	2.86 °C	1.38 °C	0.81 °C	0.35 °C	0.3 °C	-0.35 °C	0.74 °C	1.19 °C	0.07 °C
O=c1cc(-c2ccccc2)oc2c(O)c(O)ccc12 [7,8-Dihydroxyflavone]	-0.51 °C	1.25 °C	-6.61 °C	2.12 °C	1.22 °C	1.47 °C	1.88 °C	1.1 °C	3.28 °C	0.94 °C
Cc1nc(NC(=O)N2CCC[C@H]2C(N)=O)sc1-c1ccnc(C(C)(C)C(F)(F)F)c1 [Alpelisib (BYL719)]	-0.02 °C	7.19 °C	-1.37 °C	0.17 °C	0.38 °C	0.29 °C	0.44 °C	0.57 °C	1.48 °C	0.13 °C
COc1cc(N2CCC(N3CCN(C)CC3)CC2)ccc1Nc1ncnc(Nc2ccccc2S(=O)(=O)C(C)C)n1	-0.16 °C	9.97 °C	-1.84 °C	0.49 °C	0.53 °C	0.45 °C	2.65 °C	0.91 °C	1.77 °C	0.45 °C
C[C@@H]1CCN(C(=O)CC#N)C[C@@H]1N(C)c1ncnc2[nH]ccc12	-0.1 °C and 0.49 °C	2.97 °C and 3.63 °C	-1.07 °C and 0.7 °C	0.03 °C and 0.86 °C	0.42 °C and 0.38 °C	0.33 °C and 0.16 °C	0.7 °C and 0.62 °C	0.46 °C and 1.08 °C	0.55 °C and 1.39 °C	0.32 °C and -0.21 °C
Cc1c(NC(=O)OC[C@@H]2COCCN2)cn2ncnc(Nc3ccc4c(cnn4Cc4cccc(F)c4)c3)c12	0.21 °C	0.64 °C	0.54 °C	0.43 °C	0.46 °C	0.75 °C	-0.49 °C	0.8 °C	0.91 °C	0.29 °C
Cc1cc2c(F)c(Oc3ncnn4cc(OC[C@@H](C)OC(=O)[C@H](C)N)c(C)c34)ccc2[nH]1	0.17 °C	2.83 °C	1.32 °C	0.65 °C	0.41 °C	0.24 °C	0.16 °C	0.5 °C	0.52 °C	0.42 °C
Oc1cc(CNC(=S)/C=C/c2cc(O)c(O)c(Br)c2)cc(O)c1O	0.49 °C	-1.85 °C	-0.73 °C	0.47 °C	0.99 °C	1.46 °C	0.61 °C	2.08 °C	3.05 °C	0.45 °C
CN1CC[C@H](c2c(O)cc(O)c3c(=O)cc(-c4ccccc4Cl)oc23)[C@H](O)C1 [Flavopiridol (Alvocidib)]	0.36 °C	5.16 °C	2.71 °C	-0.27 °C	0.85 °C	0.07 °C	3.19 °C	1.43 °C	0.96 °C	0 °C
CNC(=O)c1cc(Oc2ccc3nc(N[C@@H]4CCCC[C@H]4O)sc3c2)ccn1	0.41 °C	0.33 °C	2.01 °C	0.77 °C	0.47 °C	0.57 °C	0.27 °C	0.57 °C	0.18 °C	0 °C
